Among the data in PubChem BioAssay (NCI) are growth inhibition values, retold here.

About 79,000 compounds went through this panel and 15% of them were active in at least one assay; those are over-represented in the sample as a whole. A number with no mark means an inactive call. Active and inactive are the calls of the source. Cut-off read from the data, not from the text of the source: active = growth inhibition above about 70%; inactive = the rest.

Assay [1] in a line: NCI Yeast Anticancer Drug Screen. Data for the rad50 strain (AID 155).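 Note: 0% = growth of vehicle-only cultures of the same strain.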 The settings on record: S. cerevisiae rad50 strain growth inhibition; at 50.0 µM; stronger effect = higher value. An outline of the steps:
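Cells are treated with compound, grown, and their growth is then scored against vehicle-only cultures of the same repair-deficient yeast strain.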

Assay [2] can be described thus: NCI Yeast Anticancer Drug Screen. Data for the mec2-1 strain (AID 157). The settings on record: S. cerevisiae mec2-1 strain, at 50.0 µM, stronger effect = higher value. A digest of the protocol:
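Cells of the genetically defined mec2-1 yeast strain are incubated with test compound. Inhibition of growth is calculated against vehicle-treated controls.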

Assay [3] in a line: NCI Yeast Anticancer Drug Screen. Data for the sgs1 mgt1 strain (AID 161).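 Note: 0% = growth of cultures given vehicle only.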 Particulars: S. cerevisiae sgs1 mgt1 strain, at 50.0 µM, stronger effect = higher value. A digest of the protocol:
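Inhibition of yeast growth, normalised to vehicle-treated controls, is reported for a strain bearing genetic alterations in DNA damage repair.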

A short description of assay [4]: NCI Yeast Anticancer Drug Screen. Data for the cln2 rad14 strain (AID 165).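 Note: 0% = growth equal to vehicle treated cultures.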 The settings on record: S. cerevisiae cln2 rad14 strain, at 50.0 µM, stronger effect = higher value. A digest of the protocol:
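The screen exposed genetically defined yeast (cln2 rad14) to test compounds and scored growth inhibition relative to vehicle-treated controls.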

Assay [5] in a line: NCI Yeast Anticancer Drug Screen. Data for the bub3 strain (AID 167). The settings on record: S. cerevisiae bub3 mutant strain, at 50.0 µM, stronger effect = higher value. A digest of the protocol:
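Part of a panel of yeast mutants defective in DNA damage repair or cell cycle regulation. Each strain is grown with compound, and inhibition is calculated relative to solvent-treated cultures.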

The nature of assay [6]: NCI Yeast Anticancer Drug Screen. Data for the mlh1 rad18 strain (AID 175). Particulars: S. cerevisiae mlh1 rad18 strain growth inhibition; at 50.0 µM; stronger effect = higher value. A digest of the protocol: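 Compound-treated yeast growth, normalised to vehicle controls. Strain bears defined DNA repair mutations.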

Take `COc1cc(OC)c(C(=O)c2ccccc2N)c(OC)c1`: the growth inhibition in assay [1] is -3.2%; in assay [2], -0.35%; in assay [3], -1.5%; in assay [4], 6.55%; in assay [5], -8.45%; in assay [6] it was 9.4%.

For `O=[N+]([O-])c1ccccc1N=C=S`, the growth inhibition was 9.5% in assay [1]; -10.3% in assay [2]; -4.05% in assay [3]; -36% in assay [4]; -9.85% in assay [5]; -17.7% in assay [6].

As to `Cc1ccc(NC(=O)C(Br)C(Br)c2ccccc2)cc1Cl` (stereo unspecified), the growth inhibition in assay [1] was 94.2% (active); in assay [2] it was 95.8% (active); in assay [3] it was 96.6% (active); in assay [4] it was 95.2% (active); in assay [5], 94.7% (active); in assay [6], 95.8% (active).

As to `O=C1NC(=O)C(c2ccco2)N1` (stereo unspecified), the growth inhibition in assay [1] is 3.7%; in assay [2], -1.55%; in assay [3] it was -12.2%; in assay [4] it was 4.8%; in assay [5], -16.7%; in assay [6] it was 8.2%.

With `CCC(=O)N1CCN(C(=O)CC)c2ccccc21`, the growth inhibition in assay [1] is -3%; in assay [2] it was -5.8%; in assay [3] it was -0.25%; in assay [4], -5.25%; in assay [5], 0.75%; in assay [6], 6.65%.

On to `CC(C)NC(=O)Oc1ccccc1C(=O)OCc1ccccc1`, for which the growth inhibition is -0.45% in assay [1]; 14.1% in assay [2]; 28.9% in assay [3]; -15.1% in assay [4]; 13.4% in assay [5]; 21.2% in assay [6].

`COc1ccc(CC#N)c(OCc2ccccc2)c1`: the growth inhibition in assay [1] was 2.35%; in assay [2], 8.3%; in assay [3], -10.2%; in assay [4], 3.55%; in assay [5] it was 1.8%; in assay [6], -17.5%.

On to `c1ccc(-n2nnc3c2CCCC3)cc1`, for which the growth inhibition in assay [1] was -3.2%; in assay [2] it was -1.6%; in assay [3], -6.1%; in assay [4] it was -23.8%; in assay [5], -25.6%; in assay [6] it was -1.65%.

For the compound `C[N+]1=CN(c2ccc(Cl)cc2)Cc2cc(Cl)ccc21`, the growth inhibition in assay [1] is 31.1%; in assay [2], -12.1%; in assay [3], 25.6%; in assay [4], 13.4%; in assay [5], 40.1%; in assay [6] it was 34%.

Turning to `CCCOC(=O)c1ccccc1C(=O)OC1CCCCC1`, the growth inhibition in assay [1] is 8%; in assay [2], -2.05%; in assay [3], 9.2%; in assay [4] it was -18%; in assay [5], -2.4%; in assay [6] it was -8.65%.

With `CCN1CCCC(Nc2nc(Nc3ccc(Cl)c(Cl)c3)nc3ccc(Cl)cc23)C1` (stereo unspecified), the growth inhibition in assay [1] was 99.2% (active); in assay [2] it was 99.7% (active); in assay [3], 99.7% (active); in assay [4], 99.5% (active); in assay [5], 99.4% (active); in assay [6] it was 99.5% (active).

`COc1cc(OC)c2cc(C(=O)c3cccc4ccccc34)c(=O)oc2c1`: the growth inhibition in assay [1] was 1.35%; in assay [2], -22.8%; in assay [3], 9.65%; in assay [4], 16.9%; in assay [5] it was 19.4%; in assay [6] it was 13.4%.

Take `Cc1cccc(C(N)=S)n1`: the growth inhibition is 14.9% in assay [1]; 7.5% in assay [2]; 11.1% in assay [3]; 23.9% in assay [4]; 18.8% in assay [5]; 22.5% in assay [6].

With `CC(=O)O[C@H]1CC[C@@]2(C)[C@@H](CC[C@@H]3[C@@H]2CC(=O)[C@@]2(C)[C@H]3C[C@@H]3CC(C)=CC(=O)[C@@H]32)C1`, the growth inhibition in assay [1] was 48.2%; in assay [2], -7.55%; in assay [3], 28.6%; in assay [4] it was -20.6%; in assay [5], -34.9%; in assay [6], 28%.

For `c1ccc(-c2c(-c3ccc4c(c3)OCO4)c(-c3ccc4c(c3)OCO4)c(-c3ccccc3)c3ccccc23)cc1`, the growth inhibition is 32.4% in assay [1]; 20.6% in assay [2]; 19.8% in assay [3]; 28.2% in assay [4]; -1.95% in assay [5]; 23.4% in assay [6].

In the case of `CC(=O)c1c(C)c(Cl)c(C)c(Cl)c1O`, the growth inhibition in assay [1] was -14.6%; in assay [2], 2.75%; in assay [3] it was 17.6%; in assay [4], 7.4%; in assay [5], 26.4%; in assay [6] it was 7%.

`CCOC(=O)CN(c1c(C)cc(C)c(N(CC(=O)OCC)S(=O)(=O)c2ccccc2)c1C)S(=O)(=O)c1ccccc1`: the growth inhibition in assay [1] was 40.5%; in assay [2], 8.95%; in assay [3] it was 24.8%; in assay [4] it was -9.2%; in assay [5], 4.5%; in assay [6], 19.9%.

`OCc1cn(C(c2ccccc2)(c2ccccc2)c2ccccc2)cn1`: the growth inhibition is -113% in assay [1]; -58.3% in assay [2]; -22.5% in assay [3]; -0.85% in assay [4]; -1% in assay [5]; -30.6% in assay [6].

As for `O=C(Nc1ccc(Cl)c(Cl)c1)OC1C=CS(=O)(=O)C1` (stereo unspecified), the growth inhibition was -7.9% in assay [1]; -5.95% in assay [2]; -12.3% in assay [3]; 7.7% in assay [4]; 3.5% in assay [5]; -0.15% in assay [6].

With `CCCCCN(CCCCC)C(C)=O`, the growth inhibition is 6.85% in assay [1]; 5.95% in assay [2]; 2.3% in assay [3]; -0.65% in assay [4]; -2.15% in assay [5]; 7.45% in assay [6].

Consider `NC(=O)C[n+]1cccc(C(=O)Nc2ccccc2)c1`, for which the growth inhibition in assay [1] is 17.4%; in assay [2] it was 4.45%; in assay [3], 7.25%; in assay [4] it was -43.2%; in assay [5], 23.2%; in assay [6], 10.7%.
